Screens from PubChem BioAssay.
Sampled rows, rich in hits. Any-hit rate of the full collection: about 1.8%.
Mito fusion yeast: blocks mitochondrial division or promotes mitochondrial fusion; S. cerevisiae fusion-defective mutant growth rescue, CellTiterGlo 48 h; Potency, µM (doses to about 46.1 µM), without a hit: top-dose growth rescue (activation), actives largely listed as activators; actives 0.23% (n = 320,000); AID 485298; note: potency is the fitted concentration of half-maximal effect; % of control where 0% means no effect; nearly all actives have a fitted effect of over 45% in size
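Yeast fusion mutant, YPEG (non-fermentable carbon), compound, 48 h at 37C non-permissive; CellTiterGlo added, 10 min RT, luminescence read. Rescued growth = division inhibition.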
ClpP mod: qHTS Assay for Activators of ClpP; purified B. subtilis ClpP, FRET peptide cleavage, 20 min; AID 651965, 2013; actives 1.9% (n = 340,000); ATP-dependent Clp protease proteolytic subunit (Bacillus subtilis (strain 168)), P80244; Potency, µM (doses to about 57.5 µM), for inactives: at the top dose activity change, negative = active; active = well fitted falling curve with a large enough effect; inconclusive = small, poorly fitted or top-dose-only effect; inactive = no such curve, though single readings can be large or run the other way; note: potency is the fitted concentration of half-maximal effect; the source files actives as falling curves though it sought activators and does not explain the sign; nearly all actives have a fitted effect of over 65% in size
Target sequence (P80244 whole entry, looked up): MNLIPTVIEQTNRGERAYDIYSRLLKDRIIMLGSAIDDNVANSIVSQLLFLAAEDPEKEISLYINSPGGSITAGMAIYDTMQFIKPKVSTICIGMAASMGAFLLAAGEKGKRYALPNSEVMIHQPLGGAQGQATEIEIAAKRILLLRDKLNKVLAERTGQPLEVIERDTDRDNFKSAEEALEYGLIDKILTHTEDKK
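FRET quenching reversal measured ClpP activation: 10 microg/mL B. subtilis ClpP at pH 8 with the FRET-FV decapeptide, read at 430 nm after 320 nm excitation. The 20-min minus 0-min signal was scaled between DMSO/no-enzyme wells and ADEP (5.8 microM final).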
AT treatment: potential ataxia-telangiectasia treatment | Potency, µM (highest dose often 57.5 µM), inactives show top-dose activation, usual class: activators | actives 0.19% (n = 320,000) | F2112 A-T fibroblasts, KAP-1 phosphorylation AlphaLISA; neocarzinostatin DNA damage 30 min before lysis | AID 485349; note: potency is the fitted concentration of half-maximal effect; % of control where 0% means no effect; nearly all actives have a fitted effect of over 45% in size
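ATM-like activity read as KAP-1 phosphorylation via AlphaLISA donor/acceptor antibody pairs after lysis and 6 hr at 25C. Cells were ATM-null patient fibroblasts (F2112, hTERT), dosed 60 min, then exposed to the DSB inducer NCS for 30 min.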
MBNL1-CUG inh: inhibitors of human MBNL1 binding to CUG repeat RNA. actives 0.036% (n = 280,000). AID 2675. TR-FRET MBNL1-His/biotin-(CUG)12 binding, 665/545 ratio. Q9NR56. Potency, µM (doses to about 57.5 µM), for the others: top-dose activity change, negative = inhibition, actives largely listed as inhibitors; active = well fitted inhibition curve with a large enough effect in the signal ratio, with a control signal flat, not every such curve was filed as active; inconclusive = small, poorly fitted or top-dose-only effect, or effect the other way, or a change in a side signal; inactive = no such curve, though single readings can be large or run the other way; the % refers to the signal ratio; note: potency is the fitted concentration of half-maximal effect; % is set by controls: 0 for no effect and ±100 for the full control effect
Target sequence (Q9NR56 whole entry, looked up): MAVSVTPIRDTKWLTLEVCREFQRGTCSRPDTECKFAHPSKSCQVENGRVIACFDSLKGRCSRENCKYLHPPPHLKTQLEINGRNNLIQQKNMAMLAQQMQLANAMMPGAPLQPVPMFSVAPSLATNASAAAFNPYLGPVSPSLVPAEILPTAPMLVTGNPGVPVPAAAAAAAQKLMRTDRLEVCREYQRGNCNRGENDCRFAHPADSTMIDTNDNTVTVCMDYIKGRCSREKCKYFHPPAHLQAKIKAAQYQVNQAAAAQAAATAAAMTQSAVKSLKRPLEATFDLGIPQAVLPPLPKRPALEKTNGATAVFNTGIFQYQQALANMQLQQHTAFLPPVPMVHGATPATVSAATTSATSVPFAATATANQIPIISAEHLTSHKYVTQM
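Compound titration spanned 92 nM–58 uM against the MBNL1-His/biotin-(CUG)12 complex. After 60 min at room temperature with 5 nM streptavidin-XL665 and 0.055 ng/ul terbium anti-His, ratiometric 665/545 nm emission (Ex 340 nm) normalized to controls.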
TCR activator: activators of T cell receptors. primary human leukocytes, anti-CD3, IL-2 HTRF, 48 h. Potency, µM (doses to about 9.22 µM), without a hit: top-dose activation of IL-2 secretion, actives largely listed as activators. 330,000 tested, under 10 active. AID 504894; note: % of control where 0% means no effect
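HTRF read-out of IL-2 secretion: europium cryptate donor excited at 320nm, d2 acceptor emission at 665nm. Cells were primary human leukocytes incubated 48 hr with compounds and a-CD3 beads, supplying TCR signal only.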
Glioma ERSR ind: ER stress response induction in glioma; U87-MG GRP78 promoter luciferase reporter, 16 h; Potency, µM, for inactives: at the top dose activation, actives largely listed as activators; actives 0.02% (n = 420,000); note: potency is the fitted concentration of half-maximal effect; series mostly up to about 76 µM; % of control where 0% means no effect; nearly all actives have a fitted effect of over 35% in size
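Stably transfected U87-MG glioma cells carrying a GRP78-based luciferase sensor; 16 h compound incubation. Luminescence end-point read 10 min after Bright-Glo addition at room temperature.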
* hit, by the source's call; u = inconclusive; x = no result shown; ! = not confirmed by another sample; [ ] = another dose, or the depositor's remark. Unless noted, calls come from the whole dose curve; as a rule, active = well fitted curve in the direction sought with a large enough effect; inconclusive = small, poorly fitted or top-dose-only effect, or another doubt; inactive = no such curve, though single readings can be large; an effect the other way counts as inactive or inconclusive.

SMILES	Mito fusion yeast	ClpP mod	AT treatment	MBNL1-CUG inh	TCR activator	Glioma ERSR ind
CCCCCn1nc(C)c(/C=N/NC(=O)c2ccoc2C)c1C	0%	0%	2%	u	-5%[46.1 µM]	5%
Cc1cccc(C2=NN(c3ccc(Br)cc3)[C@@H](C(=O)N3CCOC3=O)[C@@H]2c2ccc(F)cc2)c1	26%	5%	18µM*	52%	-1%	-1%
CCOC(CCNC(=O)c1cn(C)c(=O)c2c1c1ccccc1n2C)OCC	3%	4%	u	-2%	-2%	4%
O=C(NC1CCCC1)c1cccc(Cn2cc([N+](=O)[O-])cn2)c1	-13%	16µM*	5%	1%	0%[46.1 µM]	-3%
Cc1cn2c(=O)c(S(=O)(=O)NCc3ccccc3Cl)c(C)nc2s1	x	16µM*	x	x	x	-4%
CCCCCn1c(=O)[nH]c2cc(C(=O)NCCN(CC)CC)ccc2c1=O	1%	25µM*	1%	-7%	5%	-2%
Cc1cc(F)ccc1S(=O)(=O)Nc1ccccc1C(=O)Nc1ccccc1N1CCOCC1	7%	-5%	3%	2%	4%	-10%
COCCn1c(=O)[nH]c2cc(C(=O)NCc3ccccc3)ccc2c1=O	1%	14µM*	-1%	-3%	4%	1%
COC(=O)c1ccc(C23CC4(C2)[C@H](CN(Cc2ccc(C(F)(F)F)cc2)[C@@H]4c2ccccc2)C3c2ccc(C(F)(F)F)cc2)cc1 (stereo partly specified)	-20%	x	6%	26%	x	x
O=S(=O)(c1cccc(-c2nnc(SCc3nc4ccccc4s3)o2)c1)N1CCOCC1	-3%	28µM*	15%	10%	2%	3%
Cc1ccc(-n2nc(C)c3c(C(F)(F)F)cc(-c4cccnc4)nc32)cc1C	x	-4%	x	x	x	-2%
Oc1ccc(Br)cc1C1C=C(c2ccc3c(c2)OCO3)NC(c2ccc(Br)cc2)N1 (stereo unspecified)	x	3%	x	x	x	u
CC1CCN(C(=O)CSc2nc3c(c(=O)n2C)SCC3)CC1	-1%	28µM*	-20%	0%	2%	-1%
CC(C)(S)C(=O)N[C@H](CS)C(=O)O	x	x	x	x	x	-1%
Clc1ccc2[nH]c3c(c2c1)CCc1cn[nH]c1-3	-25%	28µM*	-5%	4%	1%	3%
COc1ccc(C(=O)CSc2nnc(C3CCCCC3)n2N)c(OC)c1	-5%	-1%	-1%	-1%	-2%	-5%
Cc1cc(C)n(-c2nc3ccccc3[nH]c2=O)n1	-1%	28µM*	0%	u	-3%[46.1 µM]	-2%
Cc1oc(-c2ccc(Cl)cc2)nc1CSCC(=O)NCc1ccccc1Cl	-3%	32µM*	x	x	x	-2%
COc1cc(=O)n2c(c1C(=O)NCc1ccco1)CCN(Cc1ccc(F)cc1Cl)CC2	x	x	x	x	x	-4%
CSc1cnc2c(=O)n(C)c(=O)[nH]c2n1	-1%	16µM*	-11%	u	-6%[46.1 µM]	-2%
CSCC[C@H](NC(=O)[C@H](Cc1ccccc1)NC(=O)[C@H](Cc1cnc[nH]1)NC(=O)CNC(=O)[C@@H](NC(=O)[C@H](C)NC(=O)[C@H](Cc1c[nH]c2ccccc12)NC(=O)[C@H](CCC(N)=O)NC(=O)[C@@H]1CCCN1C(=O)[C@@H](NC(=O)[C@@H]1CCC(=O)N1)C(C)C)C(C)C)C(N)=O	x	x	x	x	x	-1%
Cc1cc2ccc(Cl)nc2nc1C	x	-4%	x	x	x	-2%
Cn1cc(-c2cccc(Cl)c2)cc(C#N)c1=O	-2%	x	1%	u	-6%	1%
COc1ccc(CC(=O)Nc2ccccc2C(C)=O)cc1S(=O)(=O)N1CCOCC1	12%	35µM*	12%	x	5%	-3%
O=C(N/N=C\c1ccc([N+](=O)[O-])o1)c1ccc(O)cc1	x	x	x	x	x	-8%
SMILES	Mito fusion yeast	ClpP mod	AT treatment	MBNL1-CUG inh	TCR activator	Glioma ERSR ind
COc1cc(C(=O)Nc2cc(C)ccc2C)ccc1OCc1c(C)noc1C	x	x	-9%	x	-1%	-2%
COCCn1c(SCC(=O)NNC(=O)c2ccccc2)nc2ccccc2c1=O	-6%	28µM*	0%	-14%	5%[46.1 µM]	0%
CCc1ccccc1N(C)C	x	1%	x	x	x	4%
Cc1cc(C)nc(S[C@H]2C[C@@H](C(=O)N3CCN(c4ccccc4F)CC3)N(Cc3ccccc3F)C2)n1	x	x	x	x	x	1%
COc1ccc(-n2c(=O)/c(=C\c3cccs3)s/c2=C(/C#N)C(=O)N2CCN(C)CC2)cc1	-15%	32µM*	5%	u	-4%	-6%
CCC1S/C(=N\S(=O)(=O)c2cccs2)N(C2CCCCC2)C1=O (stereo unspecified)	5%	28µM*	x	7%	-1%	-6%
Cc1cc2ccccc2cn1	x	-5%	x	x	x	-3%
Cc1ccc(Nc2nc(N)nc(CSc3nccn3C)n2)c(C)c1	-2%	4µM*	0%	6%	1%	2%
O=C(NCc1nnc2n1CCN(Cc1ccc(C(F)(F)F)cc1)CC2)c1cccc(F)c1	x	x	x	x	x	-4%
Cc1ccc(S(=O)(=O)Nc2ccc(N=Nc3ccc(O)cc3)cc2)cc1	20µM*	x	-2%	x	-1%[46.1 µM]	-1%
COc1ccc(C(=O)Nc2scc(-c3ccc(Cl)cc3Cl)c2C(N)=O)cc1	-8%	28µM*	6%	42%	2%	1%
CSCC[C@H](NC(=O)[C@H](CC(C)C)NC(=O)[C@@H]1CCCN1C(=O)[C@H](Cc1ccccc1)NC(=O)[C@H](Cc1ccccc1)NC(=O)[C@@H]1CCC(=O)N1)C(N)=O	x	x	x	x	x	-4%
COc1ccc2c(C(=S)N(C)CC(=O)O)cccc2c1C(F)(F)F	x	x	x	x	x	-2%
CCOC(=O)C1CCN(C(=O)CSCc2nc(-c3ccc(OCC)cc3)oc2C)CC1	-3%	28µM*	8%	0%	2%	-1%
CN1C(C(=O)Nc2ccccn2)=C(O)c2ccccc2S1(=O)=O	16µM*!	-3%	-17%	43%	0%	-5%
OC1CCN(c2c3c(nc4cc(-c5ccc(Cl)cc5)nn24)CCC3)CC1	25%	14µM*	3%	18%	-7%[46.1 µM]	4%
Cc1cc(C(F)(F)F)c2c(=O)[nH]c(=O)n(Cc3ccccc3)c2n1	8%	0%	2%	4%	-17%	1%
O=S(=O)(Nc1cccc(-c2cn3cccnc3n2)c1)c1ccc(-c2ccccc2)cc1	6%	28µM*	3%	-2%	0%	-4%
Fc1ccc(-c2nnc3n2CCCCC3)cc1	16µM*	x	-3%	0%	-3%	1%
COc1ccc(C2C(C(=O)c3ccco3)=C(O)C(=O)N2CCCn2ccnc2)c(OC)c1 (stereo unspecified)	12%	-2%	10%	17%	-4%	1%
